# NPR1 antag: blocks ANP-stimulated signaling of human Npr1 receptor | P16066 | HEK293 hNpr1 GloSensor cGMP, ANP-stimulated luminescence | Potency, µM (titrated, usually from 46.3 µM), for inactives: at the top dose activity change, negative = inhibition, most hits filed as inhibitors | 76,000 compounds, 1.6% hits | AID 1347048; calls by dose curve; also: nearly all actives have a fitted effect of over 60% in size
#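 HEK293 cells stably expressing human Npr1 and cGMP GloSensor pGS-40F, loaded 2 h with 2% GloSensor reagent, given compound 30 min at room temperature. Luminescence read before and 20 min after 0.1 nM hNppA.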
# HEK293 tox: cytotoxic compounds in HEK 293 cells; HEK 293 viability, ATP luminescence (CellTiter-Glo), 48-72 h; Potency, µM (top dose mostly 115 µM), without a hit: at the highest dose activity change, negative = cytotoxicity, usual class: inhibitors; 94,000 compounds, 6.6% hits; also: nearly all actives have a fitted effect of over 60% in size
#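 250 HEK 293 cells/well; compound by pintool; incubated 48 or 72 hr at 37 degree Celsius; CellTiter-Glo added, 10 min RT, luminescence imaged.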
# Luciferase inh: blocks purified firefly luciferase enzyme activity; purified P. pyralis luciferase, luminescence, biochemical; Potency, µM (highest dose often 115 µM), most hits filed as inhibitors; 76,000 compounds, 2.5% hits; AID 1347043; also: nearly all actives have a fitted effect of over 65% in size
# Target sequence (P08659 whole entry, looked up): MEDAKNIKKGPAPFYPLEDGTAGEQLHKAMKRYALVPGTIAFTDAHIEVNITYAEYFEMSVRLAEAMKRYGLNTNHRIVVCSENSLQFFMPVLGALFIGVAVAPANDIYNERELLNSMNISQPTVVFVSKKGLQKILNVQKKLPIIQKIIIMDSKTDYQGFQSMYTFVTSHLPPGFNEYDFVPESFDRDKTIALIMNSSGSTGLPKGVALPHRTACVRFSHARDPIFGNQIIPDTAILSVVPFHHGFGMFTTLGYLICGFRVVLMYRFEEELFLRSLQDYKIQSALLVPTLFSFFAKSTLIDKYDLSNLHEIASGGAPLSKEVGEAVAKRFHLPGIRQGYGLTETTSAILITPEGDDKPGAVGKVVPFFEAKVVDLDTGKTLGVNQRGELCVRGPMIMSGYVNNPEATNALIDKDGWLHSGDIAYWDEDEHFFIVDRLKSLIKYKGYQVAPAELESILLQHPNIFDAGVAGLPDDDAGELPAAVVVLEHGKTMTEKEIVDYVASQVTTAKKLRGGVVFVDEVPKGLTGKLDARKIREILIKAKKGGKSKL
#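 Purified 10nM P. pyralis luciferase with 10uM D-luciferin and 10uM ATP in 50mM Tris acetate pH 7.5, 10mM Mg acetate, 0.01% Tween-20, 0.05% BSA. qHTS titration; luminescence read by CCD imager.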
# NIH3T3 tox: cytotoxic compounds in NIH 3T3 cells; NIH 3T3 viability, CellTiter-Glo ATP luminescence, 48-72 h; Potency, µM (highest dose often 96.7 µM), for the others: at the highest dose activity change, negative = cytotoxicity, hits mostly inhibitors; 94,000 compounds, 4.3% hits; AID 1345082; also: nearly all actives have a fitted effect of over 55% in size
#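 Viability of NIH 3T3 cells after 48 or 72 hr compound treatment at 37 °C was assessed by CellTiter-Glo, with luminescence imaged following a 10 min room-temperature step.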
# Numbers without * were called inactive; i = inactive; ? = inconclusive; · = no result shown; [ ] = remark or other dose. A selection: hits, their analogues and other compounds. The true share with any hit is near 11%. Unless noted, calls follow the shape of the dose curve; as a rule, active = well fitted curve in the direction sought with a large enough effect; inconclusive = small, poorly fitted or top-dose-only effect, or another doubt; inactive = no such curve, though single readings can be large; an effect the other way counts as inactive or inconclusive. % is scaled to controls: 0 for no effect and ±100 for the full control effect; potency is read from the fitted curve at half-maximal effect.
SMILES,NPR1 antag,HEK293 tox,Luciferase inh,NIH3T3 tox
COc1ccc(Nc2ncc(-c3cccnc3)c3c2OCC3)cc1,12%[70.6 µM],?,13µM*,?
COc1ccccc1/C=C/CN1CCCC(CCC(=O)Nc2ccccc2F)C1 (stereo not drawn),-1%,45µM*,i,?
Cc1noc(-c2cn(C3CCN(C(=O)COc4ccc(F)cc4)C3)nn2)n1 (stereo not drawn),3%,4%,i,-25%
Cc1ccc(Nc2ccnc(N3CCCN([S+](=O)([O-])c4cccs4)C3)n2)cc1,·,25µM*,·,?
COc1ccc(CN2Cc3[nH]cnc3C[C@H]2c2nc(-c3ccc(C)cc3)no2)cc1,-22%[70.6 µM],100µM*,40µM*,79µM*
COCCN1CCN(C[C@@H]2C=C(C)[C@H](Cc3nnc(-c4ccc(N(C)C)cc4)o3)C[C@H]2C(C)C)CC1,2%,32µM*,i,?
CCOC(=O)[C@H]1C[C@]2(CCCCN(C)C2=O)N(C(=O)c2cccs2)[C@H]1c1ccco1,·,-19%,·,?
COc1ccc(CCNC(=O)C2CCCN(c3ccnc4ccnn34)C2)cc1 (stereo not drawn),·,-9%,·,-25%
COc1ccccc1-c1ncc2c(n1)OCCN(Cc1ccc(F)cc1F)C2=O,-3%[70.6 µM],-35%[172 µM],i,?
O=C(NCC(F)F)c1cc(-c2cccc(C(F)(F)F)c2)c2cccn2n1,·,35µM*,·,?
O=C(c1cc(Cl)ccc1F)N1CCCC(n2cc(-c3nc(-c4ccccc4)no3)nn2)C1 (stereo not drawn),16µM*,32µM*,?,?
COCCOC1CCN(C(=O)c2ccc(Cc3c(C)noc3C)o2)CC1,-3%,-1%,i,i
OC1(CNCc2csc3ccc(Cl)cc23)CNCCOC1 (stereo not drawn),-1%,?,i,-20%
COc1ccc(C(=O)N2CCC3(CC2)CC(=O)c2ccccc2O3)cc1,-3%,?,i,-27%
Cc1cccc(C)c1-c1cc(C(=O)NCc2ccc(C(F)(F)F)cc2)c2cnn(C)c2n1,·,22µM*,·,14µM*
O=C1CO[C@H]2CCN(Cc3ccc4c(c3)CCO4)CC[C@@H]2N1Cc1ccccc1,-21%[70.6 µM],?,i,100µM*
Cc1ccccc1NC(=O)c1cnc2c(c1)N(C(=O)CCc1ccccc1)CCC2,?,100µM*,i,-21%[138 µM]
O=C1NC2(CCN(Cc3ccccc3C(F)(F)F)CC2)COc2ccccc21,0%,-3%,i,i
CCCCn1c(=O)c(C(=O)NC2CCCc3ccccc32)nc2cccnc21 (stereo not drawn),·,40µM*,·,35µM*
O=C(NCc1ccc2c(c1)OCO2)C1CCc2sc(C(=O)N3CCCCCC3)cc2C1 (stereo not drawn),22µM*,?,i,?
COc1ccc(OC)c(S(=O)(=O)N2CCC(c3nc(-c4cccn4C)no3)CC2)c1,·,40µM*,·,?
O=C(CC1CCCC1)Nc1cnc(-c2cccnc2)nc1,-14%,2%,?,-6%
O=C(C1CCCCC1)N1Cc2[nH]cnc2C[C@H]1c1nc(-c2ccc3ccccc3c2)no1,-22%[70.6 µM],?,?,79µM*
Cc1noc2c(NCCc3ccccn3)cc(-c3cccnc3)nc12,3%[70.6 µM],-13%[172 µM],i,?
CN1CCCCCC(O)c2cc(C(=O)N3CCOCC3)ccc21 (stereo not drawn),6%,-29%,i,?
SMILES,NPR1 antag,HEK293 tox,Luciferase inh,NIH3T3 tox
COc1ccc(-c2cc(N3CCC(NC(=O)c4ccc(C)c(C)c4)CC3)n[nH]2)cc1,0%,?,i,?
COCCNC(=O)c1cc(C2CC2)nc2c1c(C1CCCN1)nn2-c1ccccc1 (stereo not drawn),·,79µM*,·,?
Cc1noc(C)c1-c1cc(-c2ccncc2)cn2cncc12,2%[70.6 µM],?,i,?
CCCC1c2nccn2CCCN1C(=O)c1occc1C (stereo not drawn),3%,-25%,i,-6%
CCc1nc2c(c(-c3ccc(O)cc3)n1)CN(Cc1ccc(OC)cc1)CC2,0%,?,i,-22%
CCCCOC(=O)N1CCC(=O)N(C)C[C@H]2COc3cc(OC)ccc3[C@H]21,·,-10%,·,?
Cc1noc([C@H]2CCN(Cc3cc(F)cc(F)c3)C[C@H]2NC(=O)C2CC2)n1,1%,28µM*,i,?
O=[S+]([O-])(c1ccccc1)N1CC2(COCCN(CC3CC3)C2)C1,1%[70.6 µM],-20%[172 µM],i,?
COc1ccccc1-c1cccc(CN2CCCC(C(=O)NCCc3ccc(F)cc3)C2)c1 (stereo not drawn),·,?,·,32µM*
O=C(NCCc1cnc[nH]1)C1CC(=O)N(c2n[nH]c3ccccc23)C1 (stereo not drawn),1%,3%,i,i
O=C(NCCCc1ccccc1)C1CCc2nnc(C3CCN([S+](=O)([O-])c4ccccc4Cl)CC3)n21 (stereo not drawn),·,-18%,·,?
O=C(NCCN1CCCCC1)c1ccc(-c2ccc(N3CCSCC3)nc2)cc1,-21%,35µM*,i,28µM*
COc1ccc(Nc2ccnc(N3CCN(C(=O)c4ccccc4Cl)CC3)n2)cc1,·,40µM*,·,?
c1cc(-c2nnc([C@H]3CCN(C4CCCCC4)C3)o2)ccn1,-16%[70.6 µM],-19%[172 µM],?,-12%[138 µM]
O=C(NCc1ccc(F)cc1)C1CCN(c2nc3ncccc3o2)CC1,·,i,·,-13%
CCCNC(=O)N1CCCC1c1nc(CCOCC2CCOCC2)no1 (stereo not drawn),·,i,·,-3%
COc1ccc(CNC(=O)CNC(=O)c2cccc(-c3ccc(SC)cc3)c2)cc1OC,·,32µM*,·,?
O=C(c1ccccc1F)N1CCN(C(=O)c2nnn3c2COC(c2ccccc2)C3)CC1 (stereo not drawn),-11%,?,i,-9%
O=C(c1cc(F)ccc1Cl)N1CCC(n2cc(-c3nc(-c4ccccc4)no3)nn2)C1 (stereo not drawn),13µM*,?,?,?
O=[S+]([O-])(Nc1nncs1)c1ccc2c(c1)OCCN(Cc1cccs1)C2,-10%[70.6 µM],-30%[172 µM],i,25µM*
CC1=C(C(=O)Nc2ccccc2)C(c2cc(C)ccc2C)N2C(CC(=O)NC(C)C)=CSC2=N1 (stereo not drawn),-26%,40µM*,i,?
C=Cc1cccc(CN2CCCC3(CCNC3)C2)c1 (stereo not drawn),-6%,?,i,?
Fc1c(Cl)cccc1Nc1ncncc1-c1nc(-c2ccccc2)no1,-10%,i,i,-1%
CC1(COc2cccnc2)COc2ccc(C(=O)NCCOc3ccccc3)cc2N1 (stereo not drawn),8.9µM*,?,?,?
O=C(Nc1nn(-c2cccc(F)c2)c2cccc(N3CCOC3=O)c12)C1CCC1,-8%,-10%,i,-23%
Cc1ccc(C(=O)N2CCCC3(CCNCC3)CC2)cc1Cl,-1%,?,i,79µM*
COc1ccc(-c2noc([C@@H]3C[C@@H](O)CN3Cc3ccccn3)n2)cc1,?,?,?,35µM*
CN(C)CC1(O)CCCN(Cc2ccc(-c3ccc(Cl)cc3)o2)C1 (stereo not drawn),-3%,?,i,?

# Source: PubChem BioAssay
